This is part of a sample that, as a whole, favours compounds with a hit. Of some 83,000 tested, about 20% had one in any assay.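 48-hour exposure, single concentration, 96-well plates; percent growth endpoint where 0 means no net growth. Active: below 10.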 A number with no mark means an inactive call. Active and inactive are the calls of the source.
Experiments:
Experiment in all cases: NCI-60 one-dose screen, 48 h (100 = growth as untreated, 0 = no growth, -100 = all killed)
Settings in all cases: 10 µM unless noted
SR leukemia = test system: SR leukemia
RPMI-8226 leukemia = test system: RPMI-8226 leukemia
OVCAR-8 ovarian = test system: OVCAR-8 ovarian
OVCAR-5 ovarian = test system: OVCAR-5 ovarian
OVCAR-4 ovarian = test system: OVCAR-4 ovarian
SK-OV-3 ovarian = test system: SK-OV-3 ovarian
IGROV1 ovarian = test system: IGROV1 ovarian
OVCAR-3 ovarian = test system: OVCAR-3 ovarian
HS 578T breast = test system: HS 578T breast
NCI/ADR-RES ovarian = test system: NCI/ADR-RES ovarian

Row | SMILES | growth (SR leukemia) | growth (RPMI-8226 leukemia) | growth (OVCAR-8 ovarian) | growth (OVCAR-5 ovarian) | growth (OVCAR-4 ovarian) | growth (SK-OV-3 ovarian) | growth (IGROV1 ovarian) | growth (OVCAR-3 ovarian) | growth (HS 578T breast) | growth (NCI/ADR-RES ovarian)
1 | COc1cc2oc3cc(C)oc(=O)c3c2cc1OC | 106% | 87.2% | 97.3% | 83.1% | 93.6% | 103% | 98.9% | 110% | 106% | 89.1%
2 | CN1CCN(CCCOc2ccc3nc(Nc4cc(Cl)cc(Cl)c4)ccc3c2)CC1 | -54.8% (active) | -35.1% (active) | -47.3% (active) | -57.4% (active) | -23.9% (active) | -59% (active) | -46.8% (active) | -80.5% (active) | -34.7% (active) | -34.8% (active)
3 | CCOC(=O)c1ccc(-c2ccc3cc(OC)ccc3c2)nc1C | 78.3% | 105% | 107% | 95.4% | 112% | 98.6% | 102% | 106% | 120% | 108%
4 | COc1ccc(/C(C)=C(\c2ccc(Cl)cc2)c2ccc(OCCN(C)C)cc2)cc1F | -32% (active) | -29.2% (active) | 65.5% | 78% | 56.1% | 92.9% | 47.6% | 64.7% | 64.3% | 78.9%
5 | Cc1ccc(-n2nnc(C3=NCCc4c3[nH]c3ccc(Cl)cc43)c2C)cc1 | 52.8% | 58.6% | 66.8% | 80.2% | 76.8% | 87% | 90.5% | 83.5% | 87.8% | 76.3%
6 | C/C(Cc1ccc(Cl)cc1)=C(/c1ccc(Cl)cc1)c1ccc(OCCN(C)C)cc1 | -41.1% (active) | -41.4% (active) | 69.2% | 81.2% | 40.3% | 110% | 56.4% | 57.2% | 61% | 77.5%
7 | N#Cc1c(N)n2c(nc1=Nc1ccc(Cl)cc1)sc1cc(Cl)ccc12 | 22.6% | 87.2% | 64.9% | 105% | 63.1% | 77.2% | 95.9% | 98.1% | 33.3% | 73.1%
8 | COC(=O)CCCNC(=O)C(=O)c1c(O)c(O)c(C(C)C)c2cc(C)c(-c3c(C)cc4c(C(C)C)c(O)c(O)c(C(=O)C(=O)NCCCC(=O)OC)c4c3O)c(O)c12 | -1.66% (active) | 17.1% | -15.1% (active) | 4.86% (active) | -3.33% (active) | -4.94% (active) | 18.2% | 4.88% (active) | 12.2% | 9.74% (active)
9 | COc1cc2nc(Nc3ccc(F)cc3)nc(N)c2cc1OC | 64.2% | 76.8% | 93.1% | 99.1% | 97.7% | 110% | 107% | 91.3% | 111% | 87.6%
10 | CC(C)N(CCOC(=O)Nc1ccccc1Cl)C(C)C | 89.7% | 96% | 99.7% | 111% | 119% | 102% | 107% | 112% | 95.8% | 105%
11 | CNC1(C#N)CCN(Cc2ccccc2)CC1 | 132% | 110% | 113% | 100% | 103% | 99.4% | 101% | 99.9% | 104% | 103%
12 | Cc1cnc(Nc2ccc(N3CCN(C)CC3)cc2)nc1Nc1ccc(Cl)c(NS(=O)(=O)C(C)(C)C)c1 | -3.93% (active) | 5.58% (active) | 21.7% | 19.9% | 27.9% | -6.97% (active) | 6.84% (active) | 9.51% (active) | -6.51% (active) | 21%
13 | COc1c(C)cnc(CSc2nc(-c3ccc(C)cc3)cn2-c2ccc(Cl)cc2)c1C | 74.8% | 89.9% | 98.5% | 97.5% | 90.2% | 91% | 93.4% | 93.5% | 105% | 95.5%
14 | Cc1cc(NS(=O)(=O)c2ccccc2)c(OS(=O)(=O)c2ccccc2)cc1C | 94.6% | 84.1% | 95.1% | 114% | 106% | 108% | 122% | 110% | 101% | 102%
15 | O=C1C2=C(CCN(Cc3ccccc3)C2)N2CCN=C2N1Cc1ccc(F)cc1F | 55.5% | 19.3% | 17.4% | 56.4% | -2.31% (active) | 27.8% | 47.5% | 26.8% | 45.8% | 20.1%
16 | O=C(Nc1ccccc1Cl)OCCN1CCOCC1 | 103% | 101% | 107% | 110% | 110% | 112% | 107% | 105% | 120% | 104%
17 | O=c1ccn(C2OC(F)(CO)C(O)C2F)c(=O)[nH]1 (stereo not given) | 101% | 106% | 98.3% | 103% | 105% | 93.4% | 112% | 107% | 94.1% | 101%
18 | COC(=O)[C@]12CC[C@@H](C)[C@H](C)[C@@H]1C1=CC[C@@H]3[C@@]4(C)C(C=O)=C[C@@](C)(CO)C4=CC[C@@]3(C)[C@]1(C)CC2 | 15.5% | 12.8% | 32.2% | 62.9% | 31.7% | 76.3% | 45.4% | 24.3% | 47.5% | 31.9%
19 | O=C(O)C1C[C@](O)(c2ccc(F)cc2)[C@@H](c2ccc(F)cc2)O1 (stereo not given in full) | 73.8% | 69.1% | 95.1% | 90.8% | 107% | 97.5% | 71.8% | 146% | 124% | 96.5%
20 | NC(N)=N/N=C/CO | 92% | 103% | 103% | 104% | 96% | 102% | 108% | 107% | 112% | 95.5%
21 | CSc1nc(N)c(CNC(C)c2ccccc2)c(=O)n1C (stereo not given) | 103% | 109% | 97.9% | 91.7% | 104% | 97.5% | 101% | 110% | 99.6% | 100%
22 | CN(C)c1ccc(/C=C/c2c(F)cccc2F)cc1 | 93.7% | 95.8% | 99.7% | 104% | 90.3% | 89.3% | 59.7% | 98% | 89.9% | 92.6%
23 | CCNCCNc1cc(-c2ccc(C#N)cc2)c(C#N)c2nc3ccccc3n12 | -1.04% (active) | 51.6% | 38.7% | 75.6% | -34% (active) | 87.4% | 47.7% | -47.7% (active) | 25.2% | 60.9%
24 | CN(C)CCN1C(=O)c2cccc3c(-c4ccc(-c5nc6c7ccccc7c7ccccc7c6[nH]5)cc4)ccc(c23)C1=O | 38.6% | 54.9% | 52% | 123% | -2.99% (active) | 109% | 96.3% | 117% | 117% | 88.1%
25 | COc1cc(C(=O)Nc2cc(O)c(CC=C(C)C)c(O)c2)cc2c1O[C@]1(C)CC[C@@H](O)C(C)(C)[C@H]1C2 | 14.2% | -24.3% (active) | 31.3% | 53% | 58.6% | 16.5% | 61.1% | 27.7% | 10.3% | 81.3%
26 | C(=C\c1nc2ccccc2[nH]1)/c1nc2ccccc2[nH]1 | 93.3% | 89.9% | 97.6% | 111% | 97.1% | 98.4% | 93.1% | 109% | 100% | 94.3%
27 | CCOC(=O)c1ccc(NC(=O)CCCN(CC)CC)cc1 | 92.8% | 97.8% | 102% | 106% | 111% | 109% | 107% | 105% | 119% | 99%

— PubChem BioAssay (NCI)
